TDP1 cell noCPT – qHTS for Inhibitors of human tyrosyl-DNA phosphodiesterase 1 (TDP1): qHTS in cells in absence of CPT; Potency, µM (titrated, usually from 46.2 µM), for inactives: at the top dose activity change, negative = growth inhibition, most hits filed as inhibitors; AID 686978, 2013; hit rate 15% among 420,000; DT40 Tdp1-/- hTDP1 cells, no CPT, ATP luminescence, 48 h; also: nearly all actives have a fitted effect of over 55% in size
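Camptothecin absent (DMSO only). Human TDP1-complemented DT40 knockout cells, 400 cells/well, 37 °C for minimum 48 hr; ATP measured via CellTiter-Glo, 30 min dark incubation, luminescence.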
HT1080 IDH1KD tx – toxicity to HT-1080 IDH1 knockdown cells (counter line); hit rate 2% among 360,000; Potency, µM (highest dose often 46.1 µM), for inactives: at the highest dose activity, negative = toxicity, usual class: cytotoxic; AID 686971; HT-1080 IDH1 knockdown viability, ATP luminescence, 48 h;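 also: 0% = DMSO wells and -100% = cell-free medium wells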
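Viability of IDH1-knockdown HT-1080 fibrosarcoma cells was assessed by CellTiter-Glo after 48 h at 37 °C with titrated compound; concentration-effect curves were classified by fit quality and response size.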
KB-V1 MDR tox – KB-V1 MDR subline cytotoxicity; KB-V1 MDR cells viability, CellTiter-Glo, 72 h; Potency, µM (doses to about 46.1 µM), usual class: cytotoxic; hit rate 3.4% among 400,000; also: nearly all actives have a fitted effect of over 60% in size
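Following 72 h at 37 degrees C with compound, KB-V1 cell viability was read by CellTiter-Glo luminescence, medium being phenol-red-free DMEM plus 10% FBS; concentration-response parameters came from normalized, curve-fitted qHTS data.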
DT40 TDP1 CPT – growth inhibition of DT40 Tdp1-/-;hTDP1 cells with camptothecin (screen for TDP1 inhibitors); chicken DT40 Tdp1-/-;hTDP1 cells + 20 nM CPT, ATP luminescence, 48 h; hit rate 12% among 420,000; AID 686979; Potency, µM (top dose mostly 46.2 µM), for inactives: top-dose activity change, negative = growth inhibition, actives largely listed as inhibitors; also: nearly all actives have a fitted effect of over 55% in size
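Cell growth measured by CellTiter-Glo luminescence after a minimum 48 h, 37 C compound exposure with 20 nM CPT in Tdp1-knockout DT40 cells stably expressing hTDP1, seeded 400/well; qHTS titration format.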
KB-3-1 tox – kills parental KB-3-1 adenocarcinoma cells; KB-3-1 viability, CellTiter-Glo ATP luminescence, 72 h; Potency, µM (highest dose often 46.1 µM), actives largely listed as cytotoxic; hit rate 1.4% among 400,000; AID 1347075; also: nearly all actives have a fitted effect of over 60% in size
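Cells are dispensed, compounds pinned in, plates held at 37 °C for 72 h, then CellTiter-Glo is added and luminescence read after 10 minutes. Cell line: parental KB-3-1 in phenol-red-free DMEM, 10% FBS.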
HT1080NT lethal – kills 2HG-producing HT-1080-NT fibrosarcoma cells | Potency, µM (top dose mostly 46.1 µM), for inactives: at the top dose activity, negative = less viability, usual class: cytotoxic | hit rate 1.6% among 360,000 | AID 686970 | HT-1080-NT fibrosarcoma viability, CellTiter-Glo ATP luminescence, 48 h;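 also: NT is the 2HG producing partner of a matched IDH1 knockdown line; 0% = DMSO-treated cells and -100% = media-only wells without cells; nearly all actives have a fitted effect of over 55% in size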
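HT-1080-NT fibrosarcoma cells (2HG-overproducing), 750 cells/well in RPMI with 5% FBS, dosed after 2 h and incubated 48 h at 37C. CellTiter-Glo luminescence normalized to DMSO and no-cell wells; concentration-response curves fitted and classed.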
Numbers without * were called inactive; i = inactive; ? = inconclusive; nt = no result given; [ ] = remark or other dose. An excerpt weighted towards active compounds, which were near 19% of everything screened. Calls follow the shape of the dose curve; as a rule, active = well fitted curve in the direction sought with a large enough effect; inconclusive = small, poorly fitted or top-dose-only effect, or another doubt; inactive = no such curve, though single readings can be large; an effect the other way counts as inactive or inconclusive. Unless noted, % is scaled to controls: 0 for no effect and ±100 for the full control effect; potency is read from the fitted curve at half-maximal effect.

SMILES	TDP1 cell noCPT	HT1080 IDH1KD tx	KB-V1 MDR tox	DT40 TDP1 CPT	KB-3-1 tox	HT1080NT lethal
CCOc1cc(C)cc2oc(=O)cc(-c3ccccc3)c12	20.6µM*	-0.4%	?	13µM*	i	-0.4%
COc1ccccc1OCC(=O)N(Cc1ccc(N(C)C)cc1)CC1CCCO1 (configuration not stated)	14.6µM*	nt	nt	23.1µM*	nt	nt
COc1ccc(CC(=O)N(c2ccccc2)c2nc(C)cs2)cc1	13µM*	-3.9%	16.4µM*	18.4µM*	i	-6.2%
O=C(NCC(c1ccco1)N1CCc2ccccc2C1)C(=O)Nc1cc(F)ccc1F (configuration not stated)	?	-0.9%	?	-28.6%	i	1.8%
CCOC(=O)Cc1ccc(NC(=O)N2CCOc3ccc(C)cc32)cc1	?	nt	i	?	i	nt
Cc1ccc(S(=O)(=O)N2CCN(C(=O)CSc3ncn[nH]3)CC2)cc1	-16.5%	-1.0%	i	-7.1%	i	1.1%
Cc1ccc(C)c(Cc2c(C)nc(C)[nH]c2=O)c1	-9.5%	11.1%	i	-8.5%	i	3.2%
O=C(C[C@H]1C/C=C/CC[C@H](Cc2ccc(F)cc2)C(=O)O[C@H](c2ccccc2)CNC1=O)NCCO	?	-2.1%	i	?	i	-3.6%
O=C(Nc1ccccc1F)c1oc2ccccc2c1NC(=O)C12CC3CC(CC(C3)C1)C2	3.6%	nt	i	-5.7%	i	nt
CCCNC(=O)C(Cc1cccc(C#N)c1)NC(=O)c1ccc(C#N)cc1 (configuration not stated)	-17.3%	-1.6%	i	?	i	-5.5%
CCCN(C1CCS(=O)(=O)C1)S(=O)(=O)c1cc(OC)ccc1OC (configuration not stated)	18.5%	-3.0%	?	2.1%	i	-3.8%[9.24 µM]
O=C1c2cc3ccccc3c(-c3ccccc3)c2C(=O)N1c1ccccn1	-29.0%	1.2%	13µM*	-7.7%	i	2.2%
CC(=O)c1cccc(NC(=O)C2CCN(S(=O)(=O)c3ccc4c(c3)oc(=O)n4C)CC2)c1	?	nt	?	-21.8%	i	nt
Cc1ccccc1/C(N)=N/O	5.0%	28.2%	i	-5.2%	i	25.4%
O=c1cc(-c2ccccc2)[nH]c2ccc(F)cc12	0.517µM*	2.31µM*	?	0.92µM*	1.16µM*	?
COc1ccc(NC(=S)NCc2ccc3c(c2)cc(C)n3C)cc1	?	-6.3%	i	18.4µM*	i	-2.0%
O=C(Nc1cccc(S(=O)(=O)N2CCCCCC2)c1)C1CCN(C(=O)c2ccc(Cl)cc2)CC1	?	-20.8%	i	18.4µM*	?	?
CC(=O)N1CCc2c(sc(NC(=O)c3ccc(S(=O)(=O)N(C)C)cc3)c2C#N)C1	1.4%	10.4%	i	22.5%	i	2.7%
CO[C@H]1C[C@@H]2CC[C@@H](C)[C@@](O)(O2)C(=O)C(=O)N2CCCC[C@H]2C(=O)O[C@H]([C@H](C)C[C@@H]2CC[C@@H](OCCO)[C@H](OC)C2)CC(=O)[C@H](C)/C=C(\C)[C@@H](O)[C@@H](OC)C(=O)[C@H](C)C[C@H](C)/C=C/C=C/C=C/1C	0.0266µM*	nt	nt	0.0422µM*	nt	nt
CN(CCOc1ccc(Cl)cc1)C(=O)c1cc(S(=O)(=O)N2CCOCC2)ccc1N1CCCC1	20.6µM*	-26.3%	?	16.4µM*	i	-23.2%
CC(C)(C)C(=O)NCCc1csc2nc(-c3ccc(F)cc3)nn12	14.6µM*	nt	i	?	i	nt
Cc1cccc(CCN(C(=O)Cc2cccs2)C(C(=O)NC2CCCCC2)c2cccnc2)c1 (configuration not stated)	?	1.5%	i	5.8µM*	i	-5.5%
COc1ccc(Cl)cc1NC(=O)C1COc2ccccc2O1 (configuration not stated)	?	5.3%	i	-29.9%	i	2.9%
C=CCn1c(SCC(=O)c2ccc(O)c(O)c2)nnc1-c1cccc(C)c1	18.4µM*	-10.1%	i	16.4µM*	i	0.8%
COc1ccccc1-n1cc([C@@H]2C[C@H]3CN(c4ccccc4)C(=O)[C@]34CCCN24)cn1	2.7%	5.8µM*	7.31µM*	-6.9%	i	?
SMILES	TDP1 cell noCPT	HT1080 IDH1KD tx	KB-V1 MDR tox	DT40 TDP1 CPT	KB-3-1 tox	HT1080NT lethal
CCOC(=O)C1=C(c2ccccc2)OC(N)=C(C#N)C1C1CCCCC1 (configuration not stated)	?	-10.8%	i	?	i	-11.2%
COc1cc(OC)c2cc(C(=O)N/N=C/c3ccccc3O)[nH]c2c1	4.61µM*	-20.3%	i	4.61µM*	?	-14.9%
O=C(O)CC(CC(=O)O)(C(=O)O)c1ccccc1	6.6%	12.5%	i	0.9%	i	4.2%
CCCC(=O)OCCNc1cc(SCCC(=O)OC)c2nonc2c1[N+](=O)[O-]	?	?	i	16.4µM*	i	?
O=C(CSc1ccccc1)N/N=C/c1ccccc1O	2.59µM*	8.2µM*	i	4.11µM*	i	?
CCCC(=O)Nc1cc(-c2cn3cccnc3n2)ccc1OC	-4.5%	14.3%	i	-6.6%	i	26.9%
NNc1nc(-c2ccccc2Cl)c2cc(Br)ccc2n1	5.17µM*	-6.2%	i	20.6µM*	?	-1.9%
CC(Oc1ccc2oc3ccccc3c2c1)C(=O)NC12CC3CC(CC(C3)C1)C2 (configuration not stated)	29.1µM*	-17.3%	i	16.4µM*	i	-9.5%
O=C(NCc1ccc2c(c1)OCO2)c1cccc(S(=O)(=O)N2CCCC2)c1	-25.2%	3.3%	nt	5.5%	nt	-0.3%
O=C(COC(=O)Cc1ccsc1)NC1CCCCCC1	-2.6%	2.5%	i	-8.8%	i	12.3%
O=C(Nc1ccc(S(=O)(=O)Nc2ncccn2)cc1)c1ccccc1Br	-0.8%	0.4%	i	-15.4%	i	-5.9%
CCC(=O)Nc1ccc(C2C(=O)c3ccccc3C2=O)cc1	20.6µM*	-10.2%	?	16.4µM*	i	-19.0%
Cc1ccc(C(=O)COC(=O)[C@@H](NC(=O)c2ccco2)C(C)C)s1	-24.7%	-4.9%	?	5.4%	?	0.3%
O=C1CN(C(=O)c2ccc(Br)o2)C(c2ccccc2)c2cc(Br)ccc2N1 (configuration not stated)	20.6µM*	-26.6%	i	16.4µM*	?	-25.0%
Cc1nc(NC(=O)c2c(-c3ccccc3)c(-c3ccccc3)nn(C)c2=O)sc1C	0.581µM*	nt	nt	0.461µM*	nt	nt
Cc1nn(-c2ccc(F)cc2)c2nc(N)c(C#N)c(-c3cccs3)c12	13µM*	-11.0%	?	23.1µM*	?	-20.6%
CC1(C(=O)NS(=O)(=O)c2ccc(F)cc2F)CCN1C(=O)C/C=C/c1ccccc1 (configuration not stated)	-14.8%	?	i	-8.3%	i	16.0%
COc1cccc(-c2ncc3ccccc3c2COC(=O)N(C)C)c1	18.4µM*	-2.9%	i	18.4µM*	i	-3.2%

Bioassay records as filed in PubChem.
